# Results reported in PubChem BioAssay.
# Active and inactive are the calls of the source. Unless noted, how the calls were made is not given here.
# Tests used:
# [1] = tested on: XIP peptide (Xip251-270) binding; assay: XIP fragment 251-270 binding compounds – biochemical, small-molecule microarray, fluorescence 635/667 nm, 0.1 µg/mL protein, primary screen (AID 1182); settings: fluorescent protein binding, 635 nm, higher = more signal, called active from +8 up or from −8 down
# XIP peptide (Xip251-270) = assay: compounds binding XIP fragment 251-270 – biochemical, small-molecule microarray, fluorescence 635/667 nm, 0.5 µg/mL protein, primary screen (AID 1183); settings: fluorescence 635 nm, higher = more signal
# [2] = blood-stage malaria parasite viability loss – strain 3D7, DAPI fluorescence, 100 nL, primary screen (AID 1184);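 further: parasites grown inside human red blood cells in medium with human serum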; settings: P. falciparum 3D7 growth, 3 d, higher = more signal
# [3] = molecular target: Homeobox protein Hox-A13 (Mus musculus) (UniProt Q62424); assay: disruptors of Hoxa13 oligonucleotide interaction – biochemical, fluorescence polarization, labeled oligonucleotide, primary screen (AID 1185); settings: Hoxa13:DNA binding, 15 min, higher = more signal, called active from +8 up or from −8 down
# Homeobox protein Hox-A13 (Mus musculus), sequence (Q62424 whole entry, looked up): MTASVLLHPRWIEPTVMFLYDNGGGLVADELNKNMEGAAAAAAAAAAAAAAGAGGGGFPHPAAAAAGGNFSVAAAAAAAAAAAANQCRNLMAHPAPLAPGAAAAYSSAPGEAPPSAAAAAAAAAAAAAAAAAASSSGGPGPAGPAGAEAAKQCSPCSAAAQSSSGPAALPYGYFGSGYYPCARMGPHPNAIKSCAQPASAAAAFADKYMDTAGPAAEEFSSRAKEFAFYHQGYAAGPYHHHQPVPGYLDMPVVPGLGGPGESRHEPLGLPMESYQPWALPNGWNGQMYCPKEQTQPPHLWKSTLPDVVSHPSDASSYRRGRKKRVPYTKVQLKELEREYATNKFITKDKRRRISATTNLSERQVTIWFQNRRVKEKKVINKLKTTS
# [4] = blockers of DNA damage checkpoint Chk1 activation – imaging, HeLa, hydroxyurea, phospho-Chk1 antibody, percent positive cells, primary screen (AID 1186); settings: hydroxyurea-induced phospho-Chk1 immunofluorescence imaging, higher = more signal
# [5] = blockers of DNA damage checkpoint Chk1 activation – imaging, HeLa, hydroxyurea, phospho-Chk1 nuclear intensity, primary screen (AID 1187); settings: hydroxyurea-induced phospho-Chk1 immunofluorescence imaging, higher = more signal
Structure (SMILES),composite z-score [1],composite z-score (XIP peptide (Xip251-270)),z-score [2],z-score [3],z-score [4],z-score [5]
C=C(C)C1CN([C@H](CO)c2ccccc2)C(=O)/C1=C\c1ccccc1 (stereo partly specified),-0.598 (inactive),0.36,-1.9,-1.05 (inactive),-0.484 (inactive),-0.234 (inactive)
C=CCC(OC(C)=O)[C@@H]1[C@@H](N(Cc2cccc3ccccc23)C(=O)c2ccc(C)cc2)c2cc(OCCCO)ccc2N1C(=O)Cc1ccc2ccccc2c1 (stereo partly specified),-0.929 (inactive),0.0814,-0.145,-0.0782 (inactive),-0.648 (inactive),-0.416 (inactive)
CCOC(=O)C[C@H]1[C@H](OC(=O)Cc2ccc3c(c2)OCO3)[C@@H](NC(=O)CC(C)C)c2cc(OCCCO)ccc2N1C(=O)c1ccc2ccccc2n1,0.216 (inactive),0.784,-2.04,-4.65 (inactive),-0.0615 (inactive),0.252 (inactive)
C=CCC(OC(C)=O)[C@@H]1[C@@H](N(Cc2ccc(-c3ccccc3)cc2)C(=O)Cc2ccc(OC)cc2)c2cc(OCCCO)ccc2N1C(=O)Cc1ccc(OC)cc1 (stereo partly specified),0.497 (inactive),-0.243,-1.97,-2.75 (inactive),0.684 (inactive),0.763 (inactive)
COCCOC(=O)N1C(=O)[C@@]2(c3cc(C#CC4=CCCCC4)ccc31)[C@H](C(=O)N1CCCCCCC1)[C@H]1C(=O)O[C@H](c3ccccc3)[C@H](c3ccccc3)N1[C@@H]2c1ccccc1OCCO,0.502 (inactive),0.712,-2.04,3.21 (inactive),-0.245 (inactive),-0.178 (inactive)
O=C1OC[C@@H](c2ccccc2)n2cc(/C=C/c3ccccc3)cc21,0.623 (inactive),0.505,-0.0812,0.816 (inactive),-0.481 (inactive),-0.268 (inactive)
CC(CO)N1C(=O)[C@@H]2[C@H]3C(=O)OCC=C[C@H]3OC23C=CCN(c2ccc4ccccc4c2)C(=O)[C@@H]13 (stereo partly specified),-0.0975 (inactive),0.547,0.48,-4.49 (inactive),-0.233 (inactive),0.0823 (inactive)
C=C1C(=O)C=C2CN(C(=O)c3ccccc3)[C@@](Cc3ccc(F)cc3)(C(=O)OC)[C@@H]12,0.741 (inactive),0.459,-1.59,-4.76 (inactive),-2.23 (inactive),-3.76 (inactive)
N#Cc1ccc(NN2C(C(O)c3ccc(B(O)O)cc3)C=CC3CN(c4ccccc4)C(=O)C32)cc1 (stereo unspecified),-0.0004 (inactive),0.658,-0.0223,-2.55 (inactive),-1.03 (inactive),-0.622 (inactive)
O=C1NC(=O)C2C1C=CC(C(O)c1ccc(F)cc1)N2Nc1ccc(Cl)cc1Cl (stereo unspecified),-0.138 (inactive),-0.258,-0.525,-5.48 (inactive),-0.142 (inactive),0.116 (inactive)
COCCOC(=O)N1C(=O)[C@@]2(c3cc(C#CCC(C(=O)OC)C(=O)OC)ccc31)[C@H](C(=O)N1CCc3cc(OC)c(OC)cc3C1)[C@H]1C(=O)O[C@H](c3ccccc3)[C@H](c3ccccc3)N1[C@@H]2c1ccccc1OCCO,0.629 (inactive),0.733,-2.12,0.96 (inactive),-0.182 (inactive),-0.252 (inactive)
CCCCC(=C=CC[C@@H](O)c1ccccc1OCCO)C[C@@H](O)c1ccccn1,0.161 (inactive),0.338,-1.48,-5.1 (inactive),-0.0323 (inactive),-0.123 (inactive)
C[C@]1(C(=O)NC2CC2)c2ccccc2C(=O)N(Cc2cc(F)cc(C(F)(F)F)c2)[C@H]1c1ccc(CO)cc1,0.431 (inactive),0.883,0.0713,-3.51 (inactive),0.361 (inactive),0.529 (inactive)
C=CCNC(=O)[C@H]1[C@@H]2C(=O)O[C@@H](c3ccccc3)[C@@H](c3ccccc3)N2[C@@H](c2ccc(OCCO)cc2)[C@]12C(=O)N(C(=O)OCCOC)c1ccc(C#CCNC(N)=O)cc12,0.797 (inactive),0.579,0.0978,-1.67 (inactive),-0.128 (inactive),-0.209 (inactive)
COc1ccc(CCNC(=O)[C@@]2(c3ccc([N+](=O)[O-])cc3)CC(=O)N(C3CCCCC3)[C@@H]2c2ccc(CO)cc2I)cc1,0.548 (inactive),0.671,-1.96,-3.27 (inactive),0.129 (inactive),0.294 (inactive)
C=C(CCCC)/C(=C/C[C@@H](OC(C)=O)c1cccc(OCCO)c1)c1cc(C(=O)OC)ccc1OC,-0.234 (inactive),0.826,-3.06,-5.01 (inactive),0.496 (inactive),0.331 (inactive)
C=C(C(=O)CC[C@@H](OC(=O)c1ccccc1-c1ccccc1C(=O)O)c1ccc(CO)o1)C(C)C,0.525 (inactive),0.434,1.88,-5.42 (inactive),0.762 (inactive),0.478 (inactive)
C=C(C(=O)CC[C@@H](OC(=O)c1cccnc1)c1cccc(OCCO)c1)C(C)C,-0.0726 (inactive),0.61,-2.56,-3.51 (inactive),-0.361 (inactive),0.519 (inactive)
CCCCN1CC=CC23O[C@@H]4/C=C\CCC(C)OC(=O)C4[C@H]2C(=O)N(CCO)[C@@H]3C1=O (stereo partly specified),0.874 (inactive),-0.629,-0.165,-5.58 (inactive),-0.967 (inactive),-0.862 (inactive)
Cc1ccc(N2C(=O)c3ccccc3[C@@H](C(=O)NCCN3CCOCC3)[C@@H]2c2ccc(CO)cc2)nc1,0.0616 (inactive),0.669,1.41,-1.67 (inactive),0.0197 (inactive),0.274 (inactive)
O=C1N(Cc2ccccc2)c2ccccc2C[C@@]12N=C(c1ccc(OCCCO)cc1)O[C@H]2c1ccccc1,1.85 (inactive),0.541,-2.52,-5.07 (inactive),0.134 (inactive),0.553 (inactive)
